A short description of assay [1]: antimalarial activity against Dd2 strain (AID 2302;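 active means growth inhibition above 50% at the single 2 µM test dose, taken to imply half-maximal potency below 2 µM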;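 further: 0% = DMSO untreated growth and 100% = chloroquine plus artemisinin killed control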). Particulars: P. falciparum Dd2 in RBCs, LDH growth readout, 72 h; at 2 µM; hits give high values.
The nature of assay [2]: human hepatoma cell viability loss – ATP luminescence, cytotoxicity control for P. falciparum antimalarial project, primary screen (AID 2303;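 active means inhibition above 50%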;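 further: 0% = DMSO wells and 100% = digitonin-killed cells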). The settings on record: HepG2 viability, 24-48 h, at 10 µM, hits give high values.
The target in assay [3] is L-lactate dehydrogenase (Plasmodium falciparum (isolate CDC / Honduras)) (UniProt Q27743). The experiment in a line: PfLDH activity inhibition – cell lysate, 3D7 strain, counter-screen for P. falciparum growth inhibition project (AID 2304).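 Further: 0% = vehicle and 100% = reference inhibitor.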 The settings on record: P. falciparum 3D7 crude extract, LDH APAD/NBT absorbance; at 2 µM; hits give high values.
The nature of assay [4]: inhibition of 3D7 malaria parasite growth – strain 3D7 (AID 2306).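 Further: 0% = DMSO wells and 100% = chloroquine plus artemisinin control wells.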 Particulars: P. falciparum 3D7 erythrocytic growth, LDH absorbance, 72 h; at 2 µM; hits give high values.
Assay [5] deals with Calcium-dependent protein kinase 1 (Plasmodium falciparum (isolate 3D7)) (UniProt P62344). The assay is described as follows: PfCDPK1 kinase inhibitors, biochemical, TCAMS library (AID 1159585; cut-off not given, nearly all actives have IC50 up to about 0.98 µM;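 further: inhibitors leave more ATP so luminescence rises with inhibition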). Particulars: recombinant PfCDPK1, Kinase-Glo ATP depletion luminescence. For orientation: Kinase-Glo measures the ATP left after a reaction by luminescence.
Assay [6] deals with Plasmodium falciparum protein kinase 6 (PK6, PF3D7_1337100) (UniProt Q8IDW1). The experiment in a line: PfPK6 kinase inhibitors, biochemical, TCAMS library (AID 1159586). Particulars: recombinant PfPK6, Kinase-Glo ATP depletion luminescence.
For assay [7], the target named is Protein kinase 7 (PK7), Plasmodium falciparum 3D7 (PF3D7_0213400) (UniProt Q7YTF7). The assay is described as follows: inhibition of Plasmodium PK7 catalytic activity – biochemical, TCAMS antimalarial set, Kinase-Glo luminescence (AID 1159587). The settings on record: recombinant PfPK7, Kinase-Glo ATP depletion luminescence.
Assay [8] has as its target Calcium-dependent protein kinase 4 (Plasmodium falciparum (isolate 3D7)) (UniProt Q8IBS5). The experiment in a line: PfCDPK4 kinase inhibitors, biochemical, TCAMS library (AID 1159588; cut-off not given, nearly all actives have IC50 up to about 0.91 µM). The settings on record: recombinant PfCDPK4, Kinase-Glo ATP depletion luminescence.

Unmarked numbers belong to inactive results. For some of these results: Entries with a potency or affinity are not part of this list. Active and inactive are the calls of the source. Unless noted, how the calls were made is not given here.

Chain of Plasmodium falciparum protein kinase 6 (PK6, PF3D7_1337100) (Q8IDW1 1-305): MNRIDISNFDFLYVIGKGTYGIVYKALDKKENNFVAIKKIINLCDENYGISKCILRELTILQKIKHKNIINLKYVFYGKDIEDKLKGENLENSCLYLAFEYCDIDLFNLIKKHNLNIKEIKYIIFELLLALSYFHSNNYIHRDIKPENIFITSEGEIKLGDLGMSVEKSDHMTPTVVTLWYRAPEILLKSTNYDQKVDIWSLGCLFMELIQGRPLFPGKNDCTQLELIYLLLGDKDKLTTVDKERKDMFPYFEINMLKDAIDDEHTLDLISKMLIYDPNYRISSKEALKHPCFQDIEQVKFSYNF
Chain of Protein kinase 7 (PK7), Plasmodium falciparum 3D7 (PF3D7_0213400) (Q7YTF7 1-343): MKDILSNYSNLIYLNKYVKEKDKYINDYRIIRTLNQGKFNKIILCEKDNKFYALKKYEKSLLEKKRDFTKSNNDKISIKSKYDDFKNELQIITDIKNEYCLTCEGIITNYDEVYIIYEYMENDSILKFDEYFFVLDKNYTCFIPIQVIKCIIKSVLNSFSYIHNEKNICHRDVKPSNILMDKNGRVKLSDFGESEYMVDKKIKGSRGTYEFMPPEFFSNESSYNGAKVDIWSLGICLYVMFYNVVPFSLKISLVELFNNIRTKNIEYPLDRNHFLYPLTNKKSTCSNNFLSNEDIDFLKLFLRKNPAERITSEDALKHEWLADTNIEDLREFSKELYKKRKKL
Chain of Calcium-dependent protein kinase 1 (Plasmodium falciparum (isolate 3D7)) (P62344 whole entry, looked up): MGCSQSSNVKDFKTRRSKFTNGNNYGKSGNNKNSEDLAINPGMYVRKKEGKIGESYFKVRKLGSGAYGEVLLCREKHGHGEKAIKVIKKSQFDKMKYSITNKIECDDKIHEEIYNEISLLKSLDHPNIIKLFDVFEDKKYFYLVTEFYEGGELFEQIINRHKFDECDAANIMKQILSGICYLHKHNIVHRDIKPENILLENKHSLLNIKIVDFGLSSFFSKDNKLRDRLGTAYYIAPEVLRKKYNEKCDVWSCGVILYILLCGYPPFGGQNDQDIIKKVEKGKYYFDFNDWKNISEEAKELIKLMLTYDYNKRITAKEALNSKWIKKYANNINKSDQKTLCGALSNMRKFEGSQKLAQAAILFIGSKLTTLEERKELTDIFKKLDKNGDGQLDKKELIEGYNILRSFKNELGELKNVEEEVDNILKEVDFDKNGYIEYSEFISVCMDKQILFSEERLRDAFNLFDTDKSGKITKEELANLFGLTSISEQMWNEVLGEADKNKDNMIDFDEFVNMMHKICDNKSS
Chain of L-lactate dehydrogenase (Plasmodium falciparum (isolate CDC / Honduras)) (Q27743 whole entry, looked up): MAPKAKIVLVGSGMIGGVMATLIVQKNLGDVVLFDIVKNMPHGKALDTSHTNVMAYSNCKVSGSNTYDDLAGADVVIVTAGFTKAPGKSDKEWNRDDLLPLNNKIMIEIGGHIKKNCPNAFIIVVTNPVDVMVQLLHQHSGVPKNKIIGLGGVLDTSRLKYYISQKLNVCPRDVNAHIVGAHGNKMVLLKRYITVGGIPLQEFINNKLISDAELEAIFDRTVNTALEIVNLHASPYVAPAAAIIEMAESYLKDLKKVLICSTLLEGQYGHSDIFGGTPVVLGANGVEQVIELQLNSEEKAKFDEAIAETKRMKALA
Chain of Calcium-dependent protein kinase 4 (Plasmodium falciparum (isolate 3D7)) (Q8IBS5 whole entry, looked up): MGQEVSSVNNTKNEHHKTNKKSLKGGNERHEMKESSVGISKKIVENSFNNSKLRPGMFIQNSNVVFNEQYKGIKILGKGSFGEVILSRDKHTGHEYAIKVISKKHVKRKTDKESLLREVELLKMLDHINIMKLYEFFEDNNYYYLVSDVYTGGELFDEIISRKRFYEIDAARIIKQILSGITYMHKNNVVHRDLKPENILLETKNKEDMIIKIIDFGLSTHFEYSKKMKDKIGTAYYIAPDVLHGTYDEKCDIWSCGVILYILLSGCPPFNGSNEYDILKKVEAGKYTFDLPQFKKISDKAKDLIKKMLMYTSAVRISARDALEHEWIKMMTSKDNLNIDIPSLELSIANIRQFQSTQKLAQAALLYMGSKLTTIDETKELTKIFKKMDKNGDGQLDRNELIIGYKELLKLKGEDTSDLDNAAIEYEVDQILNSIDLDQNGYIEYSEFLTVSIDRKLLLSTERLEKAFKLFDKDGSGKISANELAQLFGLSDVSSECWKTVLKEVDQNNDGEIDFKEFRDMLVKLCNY

What is called inhibition is the relative decrease from the control value, in per cent. With `c1ccc(COc2ccccc2COc2ccccc2-c2ccc3cccnc3n2)cc1`, the growth inhibition in assay [1] is 95% (active); in assay [4], 87% (active). Further, the inhibition is -6% in assay [2] and 5% in assay [3]. In addition, the result in assay [5], in assay [6], in assay [7] and in assay [8] was inactive.

For `Clc1ccc2nc(-c3cccnc3)[nH]c2c1`, the growth inhibition in assay [1] was 97% (active); in assay [4], 92% (active). Further, the inhibition in assay [2] is -11%; in assay [3], 2%. Moreover, the result in assay [5], in assay [6], in assay [7] and in assay [8] was inactive.

Turning to `NC1CCN(Cc2cccc(-c3ccc(-c4nc5ccc(F)cc5[nH]4)cc3)c2)C1` (stereo not given), the growth inhibition in assay [1] and in assay [4] was 99% (active) each time. Also, the figures for the inhibition in assay [2] and in assay [3] were 24% and -1%, respectively. Moreover, the outcome in assay [5], in assay [6], in assay [7] and in assay [8] was inactive.

Turning to `CN(CCC1CCN(C(=O)/C=C/c2ccc(Cl)c(Cl)c2)CC1)C1CCC(c2c[nH]c3ccccc23)CC1` (stereo not given), the growth inhibition in assay [1] was 9%; in assay [4], 87% (active). The inhibition in assay [2] is 57% (active); in assay [3], -5%. The result in assay [5], in assay [6], in assay [7] and in assay [8] was inactive.

Take `Cc1noc(C)c1-c1cccc(CNCc2ccc(-c3ccc(-c4nc5ccc(F)cc5[nH]4)s3)cc2)c1`: the growth inhibition was 93% (active) in assay [1] and 102% (active) in assay [4]. For the same compound, the inhibition was 45% in assay [2] and 6% in assay [3]. The outcome in assay [5], in assay [6], in assay [7] and in assay [8] was inactive.

For the compound `COc1ccc(CN2CCC(CNCc3cccc(-c4ccccc4)c3)CC2)cc1`, the growth inhibition was 92% (active) in assay [1] and 100% (active) in assay [4]. Besides, the inhibition was 96% (active) in assay [2] and 2% in assay [3]. Further, the result in assay [5], in assay [6], in assay [7] and in assay [8] was inactive.

In the case of `CC(C)CNCc1cccc(-c2ccc(CNc3ccc(C(=O)c4ccccc4)cc3)cc2)c1`, the figures for the growth inhibition in assay [1] and in assay [4] were 0% and 97% (active), respectively. The figures for the inhibition in assay [2] and in assay [3] were 10% and 0%, respectively. Besides, the outcome in assay [5], in assay [6], in assay [7] and in assay [8] was inactive.

In the case of `O=C(Nc1ccc2c(c1)CCN2C1CCN(Cc2ccc(F)cc2Cl)C1)c1ccco1` (stereo not given), the growth inhibition in assay [1] was 96% (active); in assay [4] it was 97% (active). Further, the inhibition was 4% in assay [2] and 2% in assay [3]. The result in assay [5], in assay [6], in assay [7] and in assay [8] was inactive.

Take `COc1cccc2c(NN=Cc3ccccc3[N+](=O)[O-])cc(C)nc12`: the results for the growth inhibition in assay [1] and in assay [4] were 32% and 99% (active), respectively. The inhibition was -6% in assay [2] and -5% in assay [3]. In addition, the result in assay [5], in assay [6], in assay [7] and in assay [8] was inactive.

As to `CC(=O)Nc1cccc(C(=O)Nc2cccc(-c3cccc(-c4nc5ccc(F)cc5[nH]4)c3)c2)c1`, the growth inhibition in assay [1] was 44%; in assay [4], 101% (active). In addition, the values for the inhibition in assay [2] and in assay [3] were 51% (active) and -5%, respectively. The outcome in assay [5], in assay [6], in assay [7] and in assay [8] was inactive.

As to `Cc1cc(=O)c(-c2ccc(Sc3ccc(Cl)cc3)cc2)c(C)[nH]1`, the growth inhibition in assay [1] is 84% (active); in assay [4], 92% (active). The figures for the inhibition in assay [2] and in assay [3] were -3% and -7%, respectively. For the same compound, the result in assay [5], in assay [6], in assay [7] and in assay [8] was inactive.

`Clc1ccc2c(NCCc3ccccn3)ccnc2c1`: the growth inhibition in assay [1] was 72% (active); in assay [4] it was 92% (active). Besides, the inhibition in assay [2] was 13%; in assay [3], -1%. Also, the outcome in assay [5], in assay [6], in assay [7] and in assay [8] was inactive.

Turning to `COc1ccc(-c2onc(C(F)(F)F)c2-c2cc3ccccc3o2)c(O)c1`, the results for the growth inhibition in assay [1] and in assay [4] were 15% and 93% (active), respectively. Further, the inhibition is 6% in assay [2] and 0% in assay [3]. Further, the result in assay [5], in assay [6], in assay [7] and in assay [8] was inactive.

With `COc1cc2nc(N3CCC(CNC(=O)c4ccc(C(C)=O)cc4)CC3)nc(N)c2cc1OC`, the results for the growth inhibition in assay [1] and in assay [4] were 15% and 96% (active), respectively. Moreover, the inhibition is 10% in assay [2] and 1% in assay [3]. For the same compound, the outcome in assay [5], in assay [6], in assay [7] and in assay [8] was inactive.

For `O=C(NCCN1CCOCC1)c1ccc(CNC(=O)c2ccc(O)c(-c3ccc(Cl)c(Cl)c3)c2)cc1`, the figures for the growth inhibition in assay [1] and in assay [4] were 55% (active) and 87% (active), respectively. In addition, the inhibition in assay [2] is 3%; in assay [3] it was -1%. Further, the result in assay [5], in assay [6], in assay [7] and in assay [8] was inactive.

Turning to `Cc1cc(-c2cccc3c(NC(=O)N4CCc5cc6nccc(N7CCN8CCC[C@H]8C7)c6cc54)cccc23)cc(C)n1`, the growth inhibition in assay [1] is 100% (active); in assay [4] it was 101% (active). Also, the inhibition in assay [2] is 12%; in assay [3], 6%. Moreover, the result in assay [5], in assay [6], in assay [7] and in assay [8] was inactive.

Turning to `COc1ccc2nccc([C@@H](O)CN3CCC(NCC(O)Cc4ccccc4)CC3)c2c1` (stereo not given in full), the growth inhibition in assay [1] is 6%; in assay [4] it was 98% (active). Moreover, the results for the inhibition in assay [2] and in assay [3] were 5% and -3%, respectively. Also, the result in assay [5], in assay [6], in assay [7] and in assay [8] was inactive.

On to `CCOc1cc(CC)ccc1C1CCN(CCN2CCC(NC(=O)c3ccc(-c4ccc(C(C)=O)cc4)cc3)CC2)CC1`, for which the results for the growth inhibition in assay [1] and in assay [4] were 8% and 100% (active), respectively. For the same compound, the results for the inhibition in assay [2] and in assay [3] were 25% and -1%, respectively. The outcome in assay [5], in assay [6], in assay [7] and in assay [8] was inactive.

On to `O=C(Nc1ccc(C(F)(F)F)cc1)NC1CCN(CCCCCNC(=O)[C@@H]2C[C@H]2c2ccc(Cl)c(Cl)c2)CC1`, for which the growth inhibition in assay [1] was 45%; in assay [4] it was 101% (active). The figures for the inhibition in assay [2] and in assay [3] were 41% and -7%, respectively. In addition, the outcome in assay [5], in assay [6], in assay [7] and in assay [8] was inactive.

Regarding `COc1ccccc1C1CCN(C2CCC(NC(=O)/C=C/c3cccc(Cl)c3)CC2)CC1` (stereo not given), the growth inhibition is 20% in assay [1] and 92% (active) in assay [4]. For the same compound, the inhibition in assay [2] was 54% (active); in assay [3], 3%. Also, the outcome in assay [5], in assay [6], in assay [7] and in assay [8] was inactive.

Source of the values: PubChem BioAssay.
